Screens deposited in PubChem BioAssay by several laboratories.
TLR9-MyD88 block = inhibitors of TLR9-MyD88 association in cells, primary screen, cell-based, CHO, BLA complementation, fluorescence. actives 0.21% (n = 340,000). AID 504734, 2011. CCF4 FRET ratio. inhibition, % at 4.98 µM;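 active means inhibition above the mean over all tested compounds plus 3 SD, cut at about 21% in these data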
Neddyl block = inhibitors of cullin neddylation, primary screen, biochemical, TR-FRET, uHTS, NAE and Ubc12. NEDD8-conjugating enzyme Ubc12 (Homo sapiens) + NEDD8-activating enzyme E1 regulatory …. inhibition, % at 25 µM. actives 0.58% (n = 360,000). AID 651699, 2012; in the data active means inhibition above about 36%
NPR1 activator = GC-A stimulated cGMP production enhancers – HEK293 GC-A cells, cGMP TR-FRET, EC30 ANP, primary screen. activation, % at 10 µM. AID 1671463, 2021. actives 0.14% (n = 370,000). 0% at EC30 ANP, 100% saturating ANP. Atrial natriuretic peptide receptor 1 (Homo sapiens), P16066; in the data active means activation above about 40%
TLR4-MyD88 BLA = inhibitors of TLR4-MyD88 association in cells, primary screen, cell-based, HeLa CL3-4, BLA complementation, FRET ratio; Toll-like receptor 4 (Homo sapiens) + Myeloid differentiation primary response protein …; HeLa CL3-4 TLR4/MyD88 BLA complementation; inhibition, % at 8.4 µM; actives 0.18% (n = 200,000); in the data active means inhibition above about 25%
NPR2 activator = human GC-B receptor activators, primary screen, HEK293 GC-B cells, cGMP TR-FRET, EC30 CNP; 0% at EC30 CNP, 100% saturating CNP; activation, % at 10 µM; actives 0.11% (n = 370,000); AID 1920062, 2024;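 active means activation at 10 µM reaching about 35% in either raw or pattern-adjusted values, limit read from the data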
Target sequence (P20594 whole entry, looked up): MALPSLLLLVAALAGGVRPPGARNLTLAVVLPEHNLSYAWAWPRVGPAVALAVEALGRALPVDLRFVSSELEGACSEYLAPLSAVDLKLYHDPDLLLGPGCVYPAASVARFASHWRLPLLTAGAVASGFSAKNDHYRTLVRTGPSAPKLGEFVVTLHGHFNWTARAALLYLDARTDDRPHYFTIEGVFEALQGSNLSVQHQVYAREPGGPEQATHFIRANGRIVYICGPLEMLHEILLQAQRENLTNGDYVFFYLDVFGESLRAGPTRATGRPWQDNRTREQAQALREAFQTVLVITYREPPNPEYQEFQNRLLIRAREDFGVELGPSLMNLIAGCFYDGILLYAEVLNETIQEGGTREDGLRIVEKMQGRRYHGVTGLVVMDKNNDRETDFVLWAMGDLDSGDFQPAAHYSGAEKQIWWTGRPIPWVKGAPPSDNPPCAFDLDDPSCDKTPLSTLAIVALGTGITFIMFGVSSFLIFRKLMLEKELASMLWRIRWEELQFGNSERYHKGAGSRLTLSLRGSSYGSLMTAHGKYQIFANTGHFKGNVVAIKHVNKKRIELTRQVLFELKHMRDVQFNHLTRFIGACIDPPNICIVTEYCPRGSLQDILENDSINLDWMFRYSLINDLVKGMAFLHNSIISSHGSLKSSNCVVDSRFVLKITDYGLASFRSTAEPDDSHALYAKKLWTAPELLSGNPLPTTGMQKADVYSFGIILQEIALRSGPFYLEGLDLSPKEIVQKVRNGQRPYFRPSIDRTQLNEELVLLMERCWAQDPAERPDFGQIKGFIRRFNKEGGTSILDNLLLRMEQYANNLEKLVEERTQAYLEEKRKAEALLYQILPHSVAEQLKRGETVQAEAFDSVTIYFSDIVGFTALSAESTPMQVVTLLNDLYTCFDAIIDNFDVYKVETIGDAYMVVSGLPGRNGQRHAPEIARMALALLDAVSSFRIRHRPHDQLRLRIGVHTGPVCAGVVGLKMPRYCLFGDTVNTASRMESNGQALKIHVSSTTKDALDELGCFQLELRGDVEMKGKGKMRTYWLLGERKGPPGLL
NOD2 RIPK2 PPI = NOD2-RIPK2 binding disruptors in cells, primary screen, fluorescence, CHO cells, BLA complementation; actives 0.38% (n = 360,000); inhibition, % at 4.98 µM; AID 624267, 2012; CCF4 ratio; in the data active means inhibition above about 21%
Neddyl conf = blockade of NEDD8 conjugation to cullin – biochemical, TR-FRET, single concentration, confirmation; shares compounds with Neddyl block; TR-FRET cullin neddylation biochemical assay; calls only at 25 µM; actives 13% (n = 1,800); in the data active means inhibition above about 40%;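 further: neddylation substrate is the cullin 1 ring ligase complex with SKP2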
A number is an active result; 0 = inactive; - = not tested or not shown; + = active, no number; ! = not active in a repeat. Only some compounds are listed: those with a hit (about 1.2% of all), similar ones and a draw of the others.

SMILES	TLR9-MyD88 block	Neddyl block	NPR1 activator	TLR4-MyD88 BLA	NPR2 activator	NOD2 RIPK2 PPI	Neddyl conf
Cc1nnsc1S(=O)c1ccc(Cl)cc1 (configuration not stated)	0	0	0	-	0	0	-
COc1cc2oc(-c3ccc(O)cc3)cc(=O)c2c(OC)c1O	0	40.0	0	-	0	0	0
Cc1ccc(-c2cc3nc(-c4ccccc4)cc(N)n3n2)cc1	0	44	0	0	0	0	0
Cc1ccccc1C(=O)N=c1ccn(-c2nc3ccccc3nc2NS(=O)(=O)c2ccc(F)cc2)cc1	0	0	0	-	0	0	-
O=C(Nc1ccc(F)c(C(F)(F)F)c1)Nc1nnc(-c2ccncc2)s1	-	-	0	-	0	-	-
Cc1cccn2c(=O)c3cc(C(=O)NC4CCCC4)sc3nc12	0	64	0	-	0	0	-
CCOC(=O)C1=NN(c2ccccc2)C2C(=O)N(c3ccccc3OC)C(=O)C12 (configuration not stated)	0	0	0	-	0	0	-
CC(C)c1ccc(/C=C/C2=NNC(=O)CC2)cc1	0	0	0	0	0	0	-
CCOC(=O)Cn1cc(/C=C/[N+](=O)[O-])c2ccccc21	0	0	0	0	0	0	-
COC(=O)C1CCN(C(=O)COC(=O)c2oc3ccc(OC)cc3c2C)CC1	0	66	0	-	0	0	-
COc1ccc(C2c3[nH]c4ccccc4c3CCN2C(=O)c2cc3ncccn3n2)c(F)c1 (configuration not stated)	0	0	0	0	37	0	-
Cc1cc(=O)oc2cc(NC(=S)NNC(=O)c3c(Cl)cnn3C)ccc12	0	52.3	0	-	0	0	0
Cc1sc2nc3ccc(NCc4ccco4)nn3c(=O)c2c1C	0	39	0	0	0	0	-
COc1ccc(C2NC3=C(CCC3)C3(C#N)C(OC)(OC)N=C(N)C23C#N)cc1 (configuration not stated)	0	39.3	-	0	-	0	0
Cc1ccc(C2=Nc3ccccc3N=C(c3ccco3)C2)c(O)c1	0	0	0	0	0	0	-
COc1cc(CC(=O)NC2CCCc3ccccc32)cc(OC)c1OC (configuration not stated)	0	0	0	-	0	92	-
COC(=O)c1ccc(-c2nc(O)c(C)s2)cc1	0	0	0	0	0	0	-
COC(=O)c1[nH]c2cc(C)ccc2c1NC(=O)CN1CCOCC1	0	0	0	-	0	0	-
COc1ccc2oc(C(=O)OCC(=O)N3CCC(C)CC3)c(C)c2c1	0	-	0	-	0	0	-
CCCNC(=O)C1(C)CCCN(Cc2ccc(-c3ccccc3)o2)C1 (configuration not stated)	-	0	0	-	0	0	-
Cc1ccc(NC(=O)c2ccccc2)cc1	0	0	0	0	0	0	-
N#C/C(=C\c1ccc2c(c1)OCO2)C(N)=S	-	0	0	-	0	0	-
CCCCN(C)C1=Nc2cccc3cccc1c23	0	39.2	0	0	0	0	0
COc1ccccc1NC(=O)CSc1nc2c(sc3ccccc32)c(=O)n1CCN(C)C	0	0	0	0	0	0	-
O=c1c2ccccc2nc2ccc(NCc3ccco3)nn12	0	41	0	0	0	0	0
SMILES	TLR9-MyD88 block	Neddyl block	NPR1 activator	TLR4-MyD88 BLA	NPR2 activator	NOD2 RIPK2 PPI	Neddyl conf
OC1CCN(c2c3c(nc4cc(-c5ccc(F)cc5)nn24)CCC3)CC1	0	45	0	0	0	0	0
O=C(/C=C/c1ccc(Cl)cc1Cl)OCC(=O)N1CCCC1	0	0	41	-	0	0	-
COc1ccc2oc(C(=O)OCC(=O)NCc3ccc(OC)c(OC)c3)c(C)c2c1	0	43	0	-	0	0	0
COc1ccc2[nH]c(=O)c(-c3nnn(-c4ccc(Cl)nc4)n3)cc2c1	0	32	-	-	-	0	-
O=C1c2ccccc2C(Nc2ccc3c(c2)OCO3)N1Cc1ccc2c(c1)OCO2 (configuration not stated)	0	0	59	0	0	0	-
CCOC(=O)c1[nH]c2ccc(Cl)cc2c1NC(=O)/C=C/c1ccc2c(c1)OCO2	0	42	0	0	0	0	0
Cc1cccc(C)c1NC(=O)c1ccc(OCc2c(C)noc2C)cc1	0	49.9	0	-	0	0	0
CCC(NC(=O)c1ccccc1O)c1ccccc1 (configuration not stated)	0	49	0	0	0	0	0
NC(=O)c1nsc(C(=O)N(CCc2ccccc2)C(C(=O)NC2CCCC2)c2ccco2)c1N (configuration not stated)	0	50	-	0	-	0	0
O=C(NC(CC1=CCCCC1)c1ccc2ccccc2c1)C(F)(F)F (configuration not stated)	-	-	0	-	0	-	-
COC(=O)c1ccc2nc(-c3ccc(F)cc3)c(Cc3ccccc3OC)n2c1	-	53	0	-	0	0	0
Cc1cccc(OCC(C)CN2CCC(C(O)(c3ccccc3)c3ccccc3)CC2)c1 (configuration not stated)	-	-	0	-	0	-	-
Cc1nn(-c2ccccc2)c2sc(C(=O)N3CCN(Cc4ccc(F)cc4)CC3)cc12	-	-	0	-	0	-	-
Cc1c(Cc2ccccc2)c(=O)oc2c(C)c(OCc3nn[nH]n3)ccc12	0	41	0	0	0	0	0
O=S1(=O)c2c(cccc2N2CC[C@@H](O)C2)O[C@H]2CCN1C2	-	-	0	-	0	-	-
c1ccc(CNC2CCC23CCC(c2ccccc2)CC3)cc1 (configuration not stated)	-	-	0	-	0	-	-
CCOC(=O)CSc1nc2c(sc3ccc([N+](=O)[O-])cc32)c(=O)n1Cc1ccco1	0	0	48	0	50	0	-
O=C(Nc1nc2ncccn2c1-c1ccc(F)c(F)c1)C1CC1	-	-	0	-	0	-	-
Cc1cc(=O)oc2cc(OC(C)C(=O)N3CCOCC3)c(Cl)cc12 (configuration not stated)	0	44.2	0	-	0	0	0
O[C@H](COc1ccc(OC(F)(F)F)cc1)CN1CCC(C(O)(c2ccccc2)c2ccccc2)CC1	-	-	0	-	0	-	-
COCCCNC(=O)c1cccn2c(=O)c3cc4ccccc4cc3nc12	0	40	0	0	0	0	0
O=C1C(Cl)=C(Nc2ccccc2)C(=O)c2ccccc21	0	0	0	0	0	0	-
